Assay outcomes: PubChem, several laboratories
FAS TE block – FAS thioesterase (human) inhibition. recombinant FAS-TE, OMFH fluorogenic substrate, fluorescence endpoint. hit rate 0.67% among 360,000. P49327. AID 602261. inhibition, % at 15 µM;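 active means compounds whose normalised, plate-corrected inhibition of enzyme fluorescence in the single-dose primary screen is 50% or more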
CendR NRP1 mod – alters CendR peptide binding to human NRP-1; O14786; FAM-RPARPAR peptide binding to NRP-1, fluorescence polarization; inhibition, % at 25 µM; hit rate 0.85% among 360,000;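 active means inhibition or corrected inhibition above about 18%, plus a signal ratio from 0.5 to 1.5, limit read from the data, passing the limit was not always enough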
Myeloid diff 2 – compounds promoting myeloid differentiation. hit rate 1% among 360,000. AID 624256. calls only at 10 µM. ER-HoxA9 myeloid progenitors, lysozyme-GFP differentiation, flow cytometry;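 active means normalized GFP-positive differentiation at or above the plate's own cutoff, the solvent-only control mean plus 3 SD; inconclusive means no clear call, values can overlap the other calls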;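 further: cells exposed to compound for four days before flow analysis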
CRFR2-BP antag – blocks CRF-induced signaling of the CRF-BP/CRF-R2 complex; inhibition, % at 11.8 µM; AID 588475; HEK293 CRF-R2/CRF-BP, CRF-induced calcium fluorescence; hit rate 0.59% among 350,000;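 active means inhibition of the ligand-induced calcium signal above about 50% at the single tested concentration, limit read from the data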
NadD inh – blocks S. aureus nicotinate mononucleotide adenylyltransferase; hit rate 0.78% among 360,000; AID 602399; purified NadD enzyme, colorimetric absorbance read-out; inhibition, % at 20 µM; in the data active means inhibition above about 26%
Numbers stand for hits; 0 = inactive; ? = inconclusive; - = no result shown; + = active, no number. An excerpt weighted towards active compounds, which were near 3.6% of everything screened.

SMILES	FAS TE block	CendR NRP1 mod	Myeloid diff 2	CRFR2-BP antag	NadD inh
COc1cccc(CNC(=O)C(C(=O)NCc2cccc(OC)c2)c2ncc(C(F)(F)F)cc2Cl)c1	0	0	0	0	0
CC[C@]12c3[nH]c4cc(CCC(=O)N(C)C)ccc4c3CCN1C(=O)[C@@H](CC(=O)NCCc1ccccn1)C[C@@H]2C(=O)N1CCN(C(=O)c2ccco2)CC1	0	0	+	0	0
Cc1ccc(NC(=O)CCC(=O)N/N=C/c2cccnc2)cc1	0	0	0	0	0
O=C(c1ccc2nc[nH]c2c1)N1CCN(c2cccc(C(F)(F)F)c2)CC1	0	0	0	0	0
Cc1cc(C)n(CCc2nc(-c3cccs3)cs2)n1	0	31.0	0	0	0
COc1ccc(CN(C)C(=O)[C@H]2O[C@@H](n3ccc(=O)[nH]c3=O)[C@H](O)[C@@H]2O)cc1OC	0	0	0	-	0
Cc1csc(SCC(=O)Nc2cccc(S(=O)(=O)N3CCCC3)c2)n1	0	26	0	0	0
Cc1ccc(S(=O)(=O)NCc2ccncc2)cc1C	0	21.9	0	0	0
Cc1ccc(CNC(=O)CN(c2cccc([N+](=O)[O-])c2)S(=O)(=O)c2ccccc2)cc1	0	0	0	0	0
COc1ccc(-c2cc(C(F)(F)F)c(C#N)c(SCC(=O)O)n2)cc1	0	0	0	0	0
CCc1cccc(NC(=O)COC(=O)C2COc3ccccc3O2)c1 (stereo not drawn)	0	0	0	0	0
CCOC(=O)c1cc(-c2ccccc2)sc1NC(=O)COC(=O)c1cccc(S(N)(=O)=O)c1	0	0	0	0	0
CCN(CC(=O)Nc1c(F)cccc1F)C(=O)c1ccc(S(=O)(=O)N2CCCCCC2)cc1	0	0	0	0	0
Cc1cn([C@H]2C[C@H](O)[C@@H](/C=C/C(=O)NCc3ccco3)O2)c(=O)[nH]c1=O	0	0	+	-	0
Cc1cc(C)cc(NC(=O)C(C)N2C(=O)c3ccccc3C2=O)c1 (stereo not drawn)	0	0	0	0	0
CC(NC(=O)COC(=O)c1ccc2c(=O)n3c(nc2c1)CCCCC3)c1ccccc1 (stereo not drawn)	0	0	0	63	0
CCCCNC(=O)c1cc2c(-c3ccc(Cl)cc3)nn(C)c2s1	0	0	0	0	0
CCn1cc(C(=O)OCC(=O)c2cc(C)n(-c3ccc(OC(F)F)cc3)c2C)c(=O)c2ccc(C)nc21	0	0	0	60	0
CCCCN(C)CCNC(=O)c1cc2cc3ccc(OC)cc3nc2o1	0	21.1	0	0	0
CC(=O)Nc1ccc2cc3ccc(NC(C)=O)cc3nc2c1	0	0	+	0	0
COc1ccc2c(c1O)-c1ccccc1CCN(C)C2	0	0	0	0	0
COc1ccc(NC(=O)/C=C/c2cccc(F)c2)cn1	0	19	0	0	0
COc1ccc(C(O)c2ncc(-c3ccccc3)[nH]2)cc1F (stereo not drawn)	0	0	0	-	0
c1ccc(Cc2cc[n+](Cc3ccccn3)cc2)cc1	0	0	+	0	0
Cc1sc(NC(=O)c2ccco2)c(C(c2cccnc2)N2CCN(c3ccc(F)cc3)CC2)c1C (stereo not drawn)	0	0	+	0	0
SMILES	FAS TE block	CendR NRP1 mod	Myeloid diff 2	CRFR2-BP antag	NadD inh
COc1ccc(CN2C(=O)c3ccccc3C2=O)cc1C(=O)Nc1ccccc1N1CCOCC1	0	32.3	0	0	0
Cc1ccc(S(=O)(=O)N2CCCCC2)cc1C(=O)N(CCc1ccccc1)Cc1ccccc1	0	0	0	67	0
CC1(OC(=O)c2ccc(Cl)nc2)C(=O)C=C2C=C3CCCN3C=C2C1=O (stereo not drawn)	0	51	0	0	0
C[C@H](O)[C@@H]1C(=O)N2CCc3ccc(-c4cccc(F)c4)cc3[C@@H]2C[C@@H]1N(C)C(=O)Nc1ccccc1	0	0	0	0	0
COc1ccc(OC)c(S(=O)(=O)N(C)CC(=O)N2CCN(c3cccc(Cl)c3)CC2)c1	0	19	0	0	0
Nc1nc2c(ncn2COC(CO)CO)c(=O)[nH]1	0	0	+	0	0
N/C(=N\OC(=O)CC1CCCCC1)c1ccc([N+](=O)[O-])cc1	0	0	0	0	0
CCCCOc1ccc(/C=c2\sc3ncnn3c2=O)cc1	0	20	0	0	0
COc1ccc2c(c1OC)C(=O)N(c1ccc(C)c(C)c1)C2=O	0	0	0	0	0
Cc1cccc(N(C)c2cc(-c3ccc(F)cc3)nc3ccnn23)c1	0	0	0	-	0
CCOc1ccc(-c2ccc(/C=C3/C(=N)N4C(C)=CSC4=NC3=O)o2)c([N+](=O)[O-])c1	0	0	0	0	32.3
COc1ccc(C2=Nc3ccccc3N(C(=O)c3cc(Cl)cc(Cl)c3)C2C(=O)NCc2ccccc2)cc1 (stereo not drawn)	-	0	0	-	-
O=C(CCl)NNC(=O)c1c(O)c2ccccc2[nH]c1=O	0	0	+	0	0
N/C(CC(=O)NC1CCCCC1)=N\OCC(=O)Nc1ccc(Cl)c(Cl)c1	0	0	0	0	0
Cc1cc(C)n(-c2ccc(C(=O)Oc3ccc4c(c3)OCO4)cc2)n1	0	0	0	73	0
COc1ccc2cc(C=NS(=O)(=O)c3ccc(C)cc3)n(C)c2c1	0	0	0	0	0
COc1ccc(-n2cnc3cc([N+](=O)[O-])ccc32)cc1	0	0	0	0	0
CN1CCN(c2ccc(Cl)cc2NC(=O)c2cc(=O)[nH]c3ccccc23)CC1	0	0	0	0	0
Cc1ccc(S(=O)(=O)NCCC(=O)NCC(=O)Nc2c(C)cccc2C)cc1C	0	0	0	0	0
O=C(OCc1cc(=O)n2ccsc2n1)C1(c2ccccc2)CC1	0	0	0	71	0
CCOc1ccc(CCNc2nc3ccc(C)cc3n3cnnc23)cc1OCC	0	0	0	0	0
O=C(Cc1c(F)cccc1Cl)Nc1nc2ccccc2s1	0	0	0	0	0
CCOc1cc(CNS(=O)(=O)c2cn(C)cn2)cc(OCC)c1OCC	0	21.5	0	0	0
COc1ccc(Nc2nc(Cl)nc(NCc3ccco3)n2)c(OC)c1	0	0	0	55.9	0
CC(C)c1cc(=O)oc2c3c4c(cc12)CCCN4CCC3	0	0	0	0	0
SMILES	FAS TE block	CendR NRP1 mod	Myeloid diff 2	CRFR2-BP antag	NadD inh
CCN(C(=O)COc1ccc(C(C)=O)cc1)c1cccc2ccccc12	0	36.0	0	0	0
COc1ccc(-n2nnnc2C(c2ccccc2OC(F)(F)F)N2CCN(C/C=C/c3ccccc3)CC2)cc1 (stereo not drawn)	0	0	+	-	0
O=C(N/N=C/c1ccc(OC(=O)c2cccs2)cc1)c1ccccn1	0	0	0	0	0
COC(=O)c1[nH]c2cc(OC)ccc2c1NC(=O)c1ccc2c(c1)OCO2	0	21	0	0	0
O=C(c1ccccc1F)N1CCN(c2ccccc2)CC1	0	0	0	0	0
CSc1ccc(C(=O)C2CCCN(C(=O)c3ccc4c(c3)no[n+]4[O-])C2)cc1 (stereo not drawn)	0	0	0	0	0
CCOC(=O)C(Sc1nnc(-c2ccncc2)o1)C(C)=O (stereo not drawn)	0	0	0	94.2	0
CCCc1c(-c2ccc(F)cc2F)ncn1Cc1ccccc1OC	0	0	0	-	0
CC(C)N1CCc2c(sc(NC(=S)NC(=O)c3ccccc3)c2C#N)C1	0	0	+	0	0
